Results on five compounds are retold here after publication PMC5540273 (PLoS ONE, 2017).

The test system of one test is TSSK3. The settings on record: concentration: 1 μM, replicates: in singlicate, n = 1.
Another test relates to TTK. To be noted: concentration: 1 μM, replicates: in singlicate, n = 1.
A further test relates to TXK. To be noted: concentration: 1 μM, replicates: in singlicate, n = 1.
The test system of test [1] is TYK2(JH1domain-catalytic). To be noted: concentration: 1 μM, replicates: in singlicate, n = 1.
Test [2] relates to TYK2(JH2domain-pseudokinase). To be noted: concentration: 1 μM, replicates: in singlicate, n = 1.
Another test concerns TYRO3. The settings on record: concentration: 1 μM, replicates: in singlicate, n = 1.
For another test, the system named is ULK1. To be noted: concentration: 1 μM, replicates: in singlicate, n = 1.
The test system of the next test is ULK2. The settings on record: concentration: 1 μM, replicates: in singlicate, n = 1.
A further test deals with ULK3. To be noted: concentration: 1 μM, replicates: in singlicate, n = 1.
The subject of the next test is T1, VEGFR2.
T1 construct: gene KDR
The settings on record: concentration: 1 μM, replicates: in singlicate, n = 1.

The subject of a further test is T2, VPS34.
T2 construct: gene PIK3C3
To be noted: concentration: 1 μM, replicates: in singlicate, n = 1.

The test system of the next test is VRK2. To be noted: concentration: 1 μM, replicates: in singlicate; n = 1.
The test system of another test is WEE1. To be noted: concentration: 1 μM, replicates: in singlicate; n = 1.
In the next test the test system is WEE2. The settings on record: concentration: 1 μM, replicates: in singlicate, n = 1.
A further test concerns WNK1. The settings on record: concentration: 1 μM, replicates: in singlicate, n = 1.
For another test, the system named is WNK2. To be noted: concentration: 1 μM, replicates: in singlicate; n = 1.
For another test, the system named is WNK3. To be noted: concentration: 1 μM, replicates: in singlicate, n = 1.
In a further test the test system is WNK4. To be noted: concentration: 1 μM, replicates: in singlicate, n = 1.
Another test concerns T3, YANK1.
T3 construct: gene STK32A
The settings on record: concentration: 1 μM, replicates: in singlicate, n = 1.

A further test deals with T4, YANK2.
T4 construct: gene STK32B
To be noted: concentration: 1 μM, replicates: in singlicate, n = 1.

Where “and” joins values, the source holds several entries; their conditions need not be identical. Identical values can stand only once. Like-named read-outs stand apart in the source and are kept apart here.
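Further: KINOMEscan kinase panel screen.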

As for `Cn1cc(-c2ccc3c(c2)CCN3C(=O)Cc2ccccc2Cl)c2c(N)ncnc21` [GSK2608885], the “%Inh” value with TSSK3 is recorded as 7%; in the test on TTK, 17%; in the test on TXK, 85%; in test [1], 33%; in test [2], 0%; in the test with TYRO3, 100%. Also, the “%Inh” value with ULK1 was 6%; in the test on ULK2, 0%; in the test on ULK3, 6%; with VEGFR2, 82%; in the test on VPS34, 0%; with VRK2, 0%. The “%Inh” value in the test on WEE1 was 0%; with WEE2, 0%; with WNK1, 0%; in the test with WNK2 it was 17%; in the test with WNK3, 6%; in the test on WNK4 it was 25%. The results for the “%Inh” value in the test on YANK1 and with YANK2 were 32% and 84%, respectively.
As for `Cl.Cl.Cl.Fc1ccc(-c2ncn(C3CCNCC3)c2-c2ccnc(Nc3ccccc3)n2)cc1` [SB-238039], the “%Inh” value is 19% and 5% in the test with TSSK3 (1 µM); 15% and 3% in the test with TTK (1 µM); 3% and 0% with TXK (1 µM); 35% and 0% in [1] (1 µM); 18% and 0% in test [2] (1 µM); 0% and 12% in the test on TYRO3 (1 µM). The “%Inh” value in the test on ULK1 (1 µM) is 28% and 6%; in the test on ULK2 (1 µM), 21% and 29%; in the test on ULK3 (1 µM), 24% and 26%; in the test on VEGFR2 (1 µM), 0% and 9%; in the test on VPS34 (1 µM), 44% and 8%; in the test on VRK2, 100%. Further, the “%Inh” value in the test on WEE1 is 0%; in the test on WEE2 (1 µM), 0% and 24%; in the test with WNK1 (1 µM) it was 30% and 0%; in the test with WNK2, 0%; in the test with WNK3 (1 µM), 26% and 0%; with WNK4 (1 µM), 30% and 0%. In addition, the “%Inh” value was 95.6% and 93.7% with YANK1 (1 µM); 94.1% and 88% in the test with YANK2 (1 µM).
`CCn1cnc2c(N)ncnc21` [GW345098]: the “%Inh” value was found to be 6% with TSSK3; 0% in the test on TTK; 8% in the test with TXK; 23% in test [1]; 0% in test [2]; 32% in the test on TYRO3. Besides, the “%Inh” value in the test with ULK1 is on record as 0%; in the test on ULK2 it was 21%; in the test with ULK3, 0%; in the test with VEGFR2, 0%; in the test with VPS34, 1%; with VRK2 it was 0%. Also, the “%Inh” value with WEE1 came to 2%; with WEE2 it was 14%; in the test on WNK1, 0%; with WNK2, 0%; in the test with WNK3, 0%; in the test on WNK4, 0%. Besides, the “%Inh” value in the test on YANK1 and in the test on YANK2 was 0% each time.
Turning to `COc1ccc(Nc2nccc(N3CCC(NC(=O)Nc4cc(C)ccc4C)C3)n2)cc1` (stereo not shown) [GSK1379741], the “%Inh” value in the test on TSSK3 came out at 9%; in the test on TTK, 0%; in the test on TXK, 0%; in [1] it was 0%; in test [2], 23%; in the test on TYRO3, 0%. In addition, the “%Inh” value with ULK1 was determined as 15%; in the test on ULK2, 0%; with ULK3, 12%; with VEGFR2, 0%; with VPS34, 0%; with VRK2, 0%. Moreover, the “%Inh” value stood at 14% in the test on WEE1; 0% in the test on WEE2; 7% in the test with WNK1; 59% in the test on WNK2; 18% with WNK3; 40% in the test with WNK4. In addition, the “%Inh” value with YANK1 and in the test on YANK2 was 0% throughout.
`Cc1nnc(-c2ccc3occ(-c4ccc(C(C)O)cc4)c3c2)o1` (stereo not shown): the “%Inh” value in the test with TSSK3 is 1%; in the test with TTK, 8%; in the test with TXK, 4%; in test [1] it was 0%; in test [2], 2%; in the test with TYRO3 it was 6%. Further, the “%Inh” value in the test with ULK1 came to 1%; in the test with ULK2, 2%; in the test on ULK3 it was 6%; with VEGFR2, 0%; in the test on VPS34 it was 18%; in the test with VRK2, 0%. Also, the “%Inh” value in the test on WEE1 worked out at 8%; in the test with WEE2, 7%; in the test with WNK1, 0%; in the test with WNK2, 0%; with WNK3 it was 0%; in the test with WNK4 it was 0%. For the same compound, the “%Inh” value in the test on YANK1 came out at 5%; in the test on YANK2 it was 2%.
